Laboratory results taken from PubChem BioAssay (NCATS).
Records with an inconclusive call do not appear. The source made the active and inactive calls. Calls come from the whole dose curve; as a rule, active = well fitted curve in the direction sought with a large enough effect; inconclusive = small, poorly fitted or top-dose-only effect, or another doubt; inactive = no such curve, though single readings can be large; an effect the other way counts as inactive or inconclusive.

Experiments:
[1] = molecular target: Glutathione peroxidase 1 (Homo sapiens) (UniProt P07203); test: Primary qHTS Assay for Inhibitors of Recombinant Selenoprotein Glutathione Peroxidase 1 (GPX1) (AID 1845191); note: nearly all actives have a fitted effect of over 65% in size; for activity, negative = inhibition: % is set by controls: 0 for no effect and ±100 for the full control effect
Glutathione peroxidase 1 (Homo sapiens), sequence (P07203 whole entry, looked up): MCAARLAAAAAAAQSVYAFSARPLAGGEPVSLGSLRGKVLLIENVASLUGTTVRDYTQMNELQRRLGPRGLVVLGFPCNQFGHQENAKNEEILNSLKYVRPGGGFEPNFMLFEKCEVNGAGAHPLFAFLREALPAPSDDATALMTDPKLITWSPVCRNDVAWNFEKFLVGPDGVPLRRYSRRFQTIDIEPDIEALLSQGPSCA
Outline: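 Recombinant GPX1 (10 nM final) was preincubated with compound for 30 min at room temperature, then reacted with 1 mM GSH, 0.5 mM CHP, 0.5 mM NADPH and 100 nM glutathione reductase; NADPH fluorescence (340/450 nm) was read at 0 and 15 min.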

[2] = molecular target: Phospholipid hydroperoxide glutathione peroxidase GPX4 (Homo sapiens) (UniProt P36969); test: Primary qHTS Assay for Inhibitors of Recombinant Selenoprotein Glutathione Peroxidase 4 (GPX4) (AID 1845192); note: nearly all actives have a fitted effect of over 65% in size; note: potency is the fitted concentration of half-maximal effect; for activity change, negative = inhibition: series mostly up to about 50 µM; % is set by controls: 0 for no effect and ±100 for the full control effect
Phospholipid hydroperoxide glutathione peroxidase GPX4 (Homo sapiens), sequence (P36969 whole entry, looked up): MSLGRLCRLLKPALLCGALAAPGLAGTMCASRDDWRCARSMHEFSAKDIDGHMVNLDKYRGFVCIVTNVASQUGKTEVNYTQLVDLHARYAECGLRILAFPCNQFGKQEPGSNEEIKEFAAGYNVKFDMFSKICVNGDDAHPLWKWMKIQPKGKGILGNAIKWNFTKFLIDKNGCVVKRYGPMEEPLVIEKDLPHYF
Outline: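 GR-coupled readout: 100 nM GR, 1 mM GSH, 0.5 mM NADPH; NADPH fluorescence (ex 340/em 450 nm) read at t=0 and after 15 min RT. GPX4 200 nM, preincubated 30 min with compound; substrate 0.5 mM CHP.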

[3] = molecular target: Luciferin 4-monooxygenase (Photinus pyralis) (UniProt P08659); test: Primary firefly luciferase (FLuc) qHTS assay for identification of artifact compounds. (AID 1845220); note: nearly all actives have a fitted effect of over 60% in size; note: potency is the fitted concentration of half-maximal effect;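 for activity change, negative = inhibition: series mostly up to about 54 µM; plate controls were DMSO vehicle for no effect and no enzyme for full effect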
Outline: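 qHTS, 15 min compound preincubation with substrate (10 uM luciferin, 10 uM ATP) at RT, then 10 nM FLuc; 5 min; luminescence; % inhibition vs no-enzyme/DMSO controls, 4-parameter Hill fit.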

[4] = Primary fluorescence-based thiol-reactive (MSTI) qHTS assay for identification of artifact compounds. (AID 1845221); note: nearly all actives have a fitted effect of over 65% in size; note: potency is the fitted concentration of half-maximal effect;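 for activity change, negative = thiol reactive: series mostly up to about 54 µM; thiol-reactive compounds lower the probe fluorescence signal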
Outline: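 One-hour, room-temperature, dark incubation of compound with 4 uM MSTI in PBS (pH 7.4, 2% DMSO) precedes a fluorescence read at 525 nm excitation, 598 nm emission; Hill-equation fitting yields concentration-response values.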

[5] = tested on: Nanoluciferase (engineered Oplophorus gracilirostris luciferase); test: Primary Nanoluciferase (NLuc) qHTS assay for identification of artifact compounds. (AID 1845222);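 note: series mostly up to about 54 µM; 0% = DMSO and -100% = no enzyme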
Outline: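 Luminescence read-out of secreted NLuc in S16 cell conditioned medium (1:55); compounds tested with 15 min RT preincubation, then Nano-Glo substrate 1:100, 5 min. % inhibition vs no-enzyme and DMSO controls, 4-parameter Hill fit.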

CCCCCCCCCCCC[n+]1ccc2ccccc2c1
inactive: Potency [1] | Potency [2]

O=S(=O)(Nc1ccc(C(O)(C(F)(F)F)C(F)(F)F)cc1)c1cccs1
inactive: Potency [1] | Potency [2] | Potency [3] | Potency [4] | Potency [5]

Cc1c(N2C(=O)c3ccc(C(=O)O)cc3C2=O)c(=O)n(-c2ccccc2)n1C
inactive: Potency [1] | Potency [2] | Potency [3] | Potency [4]

O=C(O)c1cc(O)c2cccc(O)c2c1O[C@@H]1O[C@H](CO)[C@@H](O)[C@H](O)[C@H]1O
inactive: Potency [1] | Potency [2] | Potency [3]
active: Potency [4] 2.07 µM

CCOc1ccc2c(c1)C(C)=CC(C)(C)N2
active: Potency [2] 31.6 µM
inactive: Potency [1]

CCNC(=O)CCC/C=C\C[C@@H]1[C@@H](/C=C/C(O)CCc2ccccc2)[C@@H](O)C[C@@H]1O (some centres not stated)
inactive: Potency [1] | Potency [2] | Potency [3] | Potency [4] | Potency [5]

C=CC1(C)C=C2C(=O)CC3C(C)(C)CCCC3(C(=O)O)C2(O)CC1 (configuration not stated)
inactive: Potency [1] | Potency [2] | Potency [3] | Potency [4]

O=C(/C=C/c1c(C(=O)O)[nH]c2cc(Cl)cc(Cl)c12)Nc1ccccc1
inactive: Potency [1] | Potency [2] | Potency [3] | Potency [4]

C/C(=C\CCC(C(=O)O)C1CCC2(C)C3=C(CCC12C)C1(C)CCC(=O)C(C)(C)C1CC3)C(=O)O (configuration not stated)
inactive: Potency [1] | Potency [2] | Potency [3] | Potency [4] | Potency [5]

C[C@@H]1O[C@@H](O[C@H]2[C@H](O[C@H]3[C@H](O[C@H]4CC[C@@]5(C)C(CC[C@]6(C)C5CC=C5[C@@H]7CC(C)(C(=O)O)C[C@@H](O)[C@]7(C)CC[C@]56C)[C@@]4(C)CO)O[C@H](C(=O)O)[C@@H](O)[C@@H]3O)O[C@H](CO)[C@H](O)[C@@H]2O)[C@H](O)[C@H](O)[C@H]1O (some centres not stated)
inactive: Potency [1] | Potency [2] | activity change, negative = inhibition [3] 0.24% [at 11.6 µM]

CC[N+](CC)(CC)CCC(O)(c1ccccc1)C1CCCCC1 (configuration not stated)
inactive: Potency [1] | Potency [2]

C/C=C/C=C/C(CC(=O)O)Nc1ccc(C=O)cc1 (configuration not stated)
active: Potency [3] 23.9 µM | Potency [4] 4.74 µM
inactive: Potency [1] | Potency [2]

CC1(C)S[C@@H]2[C@H](NC(=O)C(C(=O)O)c3ccsc3)C(=O)N2[C@H]1C(=O)O (some centres not stated)
inactive: Potency [1] | Potency [2]

C/C=C/C=C/C=C/C(=O)O[C@@H]1[C@@H](OC)C2=C(C(=O)N(C(C)C(=O)O)C2)[C@@]2(C)CCCC(C)(C)[C@H]12 (some centres not stated)
inactive: Potency [1] | Potency [2] | Potency [3] | Potency [4] | Potency [5]

CC(C)N=c1cc2n(-c3ccc(Cl)cc3)c3ccccc3nc-2cc1Nc1ccc(Cl)cc1
inactive: Potency [1] | Potency [2]

COc1ccc(/C=C/C(=O)O[C@@H]2[C@@H](OC(C)=O)[C@@H](OC(C)=O)[C@H](O[C@H]3[C@@H]4C=CO[C@@H](O[C@@H]5O[C@H](CO)[C@@H](O)[C@H](O)[C@H]5O)[C@@H]4[C@@]4(CO)O[C@@H]34)O[C@H]2C)cc1O
inactive: Potency [1] | Potency [2] | Potency [3]

COC(=O)C1C(c2ccc(O)cc2)C(C(=O)OC)C1c1ccc(O)cc1 (configuration not stated)
inactive: Potency [1] | Potency [2] | Potency [3]

COc1cc(C/C(=C/NC(C)=O)N(CC(=O)Cc2ccccc2)C(C)=O)cc2c1OCO2
inactive: Potency [1] | Potency [2] | Potency [3] | Potency [4] | Potency [5]

C=C1CCC2C(C)(COC3OC(COC(=O)CC(=O)O)C(O)C(O)C3O)CCCC2(C)C1CCC1=CCOC1=O (configuration not stated)
inactive: Potency [1] | Potency [2] | Potency [3] | Potency [4] | Potency [5]

CC(Cc1ccc(O)c(O)c1)C(C)Cc1ccc(O)c(O)c1 (configuration not stated)
active: Potency [2] 11.2 µM
inactive: Potency [1]

CC[N+](C)(C)Cc1ccccc1Br
inactive: Potency [1] | Potency [2]

CC1(C)CCC2(C(=O)OC3OC(COC4OC(CO)C(O)C(O)C4O)C(O)C(O)C3O)CCC3(C)C(=CCC4C5(C)CCC(O)C(C)(C(=O)O)C5CCC43C)C2C1O (configuration not stated)
inactive: Potency [1] | Potency [2] | activity change, negative = inhibition [3] 2.78% [at 11.6 µM] | activity change, negative = thiol reactive [4] 16.4% [at 11.5 µM] | activity, negative = inhibition [5] 2.66% [at 11.6 µM]

CO[C@@H]1COCC[C@@H]1N[C@@H]1CC[C@@](C(=O)N2CCc3ncc(C(F)(F)F)cc3C2)(C(C)C)C1
inactive: Potency [1] | Potency [2] | Potency [3] | Potency [4] | Potency [5]

CC1(C)O[C@@H]2C[C@H]3[C@@H]4CCC5=CC(=O)C=C[C@]5(C)[C@H]4[C@@H](O)C[C@]3(C)[C@]2(C(=O)CO)O1
inactive: Potency [1] | Potency [2]

CC(=O)N(CC(C)C(=O)O)c1c(I)cc(I)c(N)c1I (configuration not stated)
inactive: Potency [1] | Potency [2]

CC1=C(C)C(=O)OC(C(C)(O)C2CCC3C4CC=C5CC(OC6OC(COC7OC(CO)C(O)C(O)C7O)C(O)C(O)C6O)CC(O)C5(C)C4CCC32C)C1 (configuration not stated)
inactive: Potency [1] | Potency [2] | Potency [3] | Potency [4] | Potency [5]
